Data taken from PubChem BioAssay (NCATS).
Records with an inconclusive call do not appear. A number with no mark means an inactive call. Active and inactive are the calls of the source. The call rests on the fitted dose curve; in most records, active means well fitted cell-killing curve with a large enough effect; inconclusive means small, poorly fitted or top-dose-only effect, or effect the other way; inactive means no such curve, though single readings can be large or run the other way.

Key:
[1] = Viability qHTS for spleen associated tyrosine kinase inhibitor (SYKi) naive MV4-11 cells (AID 1963823); further: nearly all actives have a fitted effect of over 40% in size
Method in brief: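 SYKi-naive MV4-11 AML cells, 500 per well, were exposed to library compounds for 72 hr at 37 C, 5% CO2. Viability was then read by CellTiter-Glo luminescence after 10 min at room temperature.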

[2] = Viability qHTS for spleen associated tyrosine kinase inhibitor (SYKi) drug resistant MV4-11 cells (AID 1963824); further: nearly all actives have a fitted effect of over 35% in size
Method in brief: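 CellTiter-Glo luminescence, read 10 min after reagent addition, reports viability after a 72 hr compound exposure. Cells are an MV4-11 line made resistant to SYK inhibition, seeded at 500 per well onto compound-containing plates.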
Potency means the concentration at half of the fitted maximal effect.

Structure (SMILES)	Potency [1]	Potency [2]	viability (% of control) [1]	viability, % of control [2]
COc1cc2c(Nc3cc(F)c(Cl)c(Cl)c3)ncnc2cc1OCC1CCCN(C)CCC1	1.16 µM (active)	2.59 µM (active)		
O=c1cc(NCCCN[C@@H]2CCOc3c(Br)cc(Br)cc32)[nH]c2ccsc12	10.3 µM (active)	7.31 µM (active)		
CC1=C(C(=O)Nc2cc(Cl)ccc2Cl)C(c2ccco2)C2=C(CCCC2=O)N1 (centres undefined)	14.6 µM (active)	16.4 µM (active)		
C=C1C(OC(C)=O)C(=O)C2C(C)(C)C(O)CCC2(C)C1CC(OC(C)=O)/C(C)=C/COC(C)=O (centres undefined)	inactive	inactive		
CC(C)(C)Nc1nc(Nc2ccc(C(N)=O)cc2)cc(N)c1C#N	1.64 µM (active)	2.31 µM (active)		
CC(C)CC(=O)O[C@@H]1O[C@H](CO)[C@@H](O[C@H]2O[C@H](C)[C@@H](N[C@H]3C=C(CO)[C@@H](O[C@H]4O[C@H](CO)[C@@H](O[C@H]5O[C@H](CO)[C@@H](O[C@H]6O[C@H](CO)[C@@H](O)[C@H](O)[C@H]6O)[C@H](O)[C@H]5O)[C@H](O)[C@H]4O)[C@H](O)[C@H]3O)[C@H](O)[C@H]2O)[C@H](O)[C@H]1O			82.5% [at 9.25 µM]	101% [at 9.25 µM]
CC1(C)CC2C3=CCC4C5(C)CCC(OC6OC(CO)C(O)C(OC7OC(CO)C(O)C(OC8OC(CO)C(O)C(OC9OC(COC%10OC(CO)C(O)C(O)C%10O)C(O)C(O)C9O)C8O)C7O)C6O)C(C)(C)C5CCC4(C)C3(C)CCC2(C(=O)O)CC1O (centres undefined)			81.7% [at 9.25 µM]	99.5% [at 9.25 µM]
OC1(CN2CCC(COc3noc4cccc(O[C@@H]5CCOC5)c34)CC2)CCOCC1	inactive	inactive		
Oc1cccc(Nc2ccnc3cc(-c4cccc(CN5CCOCC5)c4)sc23)c1	0.291 µM (active)	0.461 µM (active)		
CC1(C)CC[C@]2(C(=O)O)CC[C@]3(C)C(=CCC4[C@@]5(C)CC[C@H](O[C@@H]6O[C@H](C(=O)O)[C@@H](O[C@@H]7OC[C@@H](O)[C@H](O)[C@H]7O)[C@H](O)[C@H]6O)C(C)(C)C5CC[C@]43C)C2C1O (some centres undefined)	inactive	inactive		
C=C(C(=O)OC)C1C(O)CC2(C)C(=O)CCC(O)(CO)C2C1O (centres undefined)	inactive	inactive		
COc1cc2nc(N3CCCC3)nc(NCCCCCN3CCCC3)c2cc1OC	1.3 µM (active)	2.59 µM (active)		
CC(=O)O[C@@H](C[C@@H]1C=C(C)C(=O)O1)[C@H](C)[C@H]1CCC2[C@@]3(C)CC[C@H](O[C@@H]4O[C@H](CO)[C@@H](O)[C@H](O)[C@H]4O[C@@H]4O[C@@H](C)[C@H](O)[C@@H](O)[C@H]4O)C(C)(C)C3CC[C@@]2(C)[C@@]12COC(=O)C2 (some centres undefined)			81.6% [at 9.25 µM]	89.9% [at 9.25 µM]
CCOC(=O)c1cc(C#N)c(N2CCC(C(=O)NS(=O)(=O)Cc3ccccc3)CC2)nc1C	inactive	inactive		
CC(=O)O[C@H]1[C@H](O[C@H]2[C@@H]3C=CO[C@@H](O[C@@H]4O[C@H](CO)[C@@H](O)[C@H](O)[C@H]4O)[C@@H]3[C@@]3(CO)O[C@@H]23)O[C@@H](C)[C@H](OC(=O)/C=C/c2ccccc2)[C@H]1OC(=O)/C=C/c1ccccc1			88.5% [at 9.25 µM]	83.3% [at 9.25 µM]
CC(=O)OC[C@@]12[C@H](O)C[C@]3(C)C(=CCC4[C@@]5(C)CC[C@H](O[C@@H]6O[C@H](C(=O)O)[C@@H](O[C@@H]7O[C@H](CO)[C@@H](O)[C@H](O)[C@H]7O)[C@H](O)[C@H]6O[C@@H]6O[C@H](CO)[C@@H](O)[C@H](O)[C@H]6O)[C@](C)(CO)C5CC[C@]43C)[C@@H]1CC(C)(C)[C@@H](OC(C)=O)[C@@H]2O (some centres undefined)			96.3% [at 9.25 µM]	95.8% [at 9.25 µM]
C[C@@H]1O[C@@H](O[C@@H]2[C@@H](O)[C@H](O[C@H]3CC[C@@]4(C)C(CC[C@]5(C)C4CC=C4[C@@H]6CC(C)(C)CC[C@]6(C(=O)O[C@@H]6O[C@H](CO)[C@@H](O)[C@H](O)[C@H]6O)CC[C@]45C)C3(C)C)O[C@H](C(=O)O)[C@H]2O)[C@H](O)[C@H](O)[C@H]1O (some centres undefined)			80.6% [at 9.25 µM]	81.8% [at 9.25 µM]
